The list is not random: actives were taken first. Their share in the collection is about 15%.
Pf growth 48h: inhibits P. falciparum growth in the first generation, 48 h; Potency, µM (highest dose often 28.7 µM), hits mostly inhibitors; P. falciparum luciferase growth in erythrocytes, 48 h; 5.9% of 310,000 active
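Parasite viability was followed by luminescence of a genomically integrated firefly luciferase. Cultures held 0.1% parasitemia at 2% hematocrit (final), incubated under 5% CO2 at 37 C.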
HCMV inh: human cytomegalovirus inhibition; HFF cells, HCMV-luciferase reporter, 72 h; active compounds read low; activity change, negative = inhibition, % at 57.5 µM; 4.5% of 410,000 active; in the data active = activity change below about -60%; inconclusive = no clear call, values can overlap the other calls; inactive = above about -39%
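Compounds were evaluated in HFFs infected with an HCMV luciferase reporter virus (MOI 1 PFU/cell). Luciferase in lysates collected 72 h post infection served as the replication measure.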
SARS PLpro yeast: inhibitors of SARS-CoV papain-like protease in yeast; 0.19% of 330,000 active; Potency, µM (series often up to 32.9 µM), usual class: activators; S. cerevisiae expressing SARS-CoV PLpro, growth rescue; calls by dose curve; note: nearly all actives have a fitted effect of over 55% in size
Sm TGR inh: inhibitors of Schistosoma mansoni thioredoxin glutathione reductase; Q962Y6; purified TGR, DTNB reduction, TNB absorbance 405 nm; Potency, µM (titrated, usually from 114 µM), actives largely listed as inhibitors; 3% of 360,000 active; AID 485364; note: nearly all actives have a fitted effect of over 60% in size
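TGR 20 nM + NADPH 100 uM (dispensed conc.), cpd preinc 15 min RT; start with NADPH (500 uM addition) then DTNB (15 mM addition). Kinetic TNB absorbance, 405 nm filter. Four-parameter Hill fit across titration.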
Pf growth 96h: inhibits malaria parasite growth, 96 h | P. falciparum luciferase reporter growth, 96 h | Potency, µM (top dose mostly 28.7 µM), usual class: inhibitors | 6.9% of 320,000 active | AID 504834
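Two parasite generations (96 h, 37 C, 5% CO2) of compound exposure in infected erythrocytes (0.05% parasitemia, 2% hematocrit). Luciferase-reporter P. falciparum; decreased luminescence indicates inhibited growth, aimed at apicoplast-acting delayed death.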
HCV inh: blocks hepatitis C virus. Potency, µM (top dose mostly 41.8 µM), actives largely listed as inhibitors. 3.4% of 340,000 active. Huh7.5.1 HCVcc-Cre infection, luciferase reporter, 44 h. AID 651820
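1,000 cells/well; 4 h culture; + compound; + HCVcc-Cre (~0.5 moi); 44 h; luciferase substrate, RT 15 min; read 15 sec.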
Each line names hits and unclear results; the compound was inactive in the other large screens. Unless noted, calls come from the whole dose curve; as a rule, active = well fitted curve in the direction sought with a large enough effect; inconclusive = small, poorly fitted or top-dose-only effect, or another doubt; inactive = no such curve, though single readings can be large; an effect the other way counts as inactive or inconclusive.

CCOC(=O)C1=CN(CC)S(=O)(=O)NC1c1ccc2ccccc2c1 (stereo not given)	none (no result: Pf growth 48h, Sm TGR inh, Pf growth 96h)
CCCOc1ccc(C(=O)NNC(=S)NC(=O)c2cc(-c3ccc(Cl)cc3)nc3ccccc23)cc1	Pf growth 48h inconclusive, HCV inh 15.8µM
CCCOc1ccc(C(=O)Nc2ccc(CN3CCOCC3)cc2)cc1	HCMV inh inconclusive, Pf growth 96h inconclusive, HCV inh inconclusive
O=C(Nc1cccnc1)c1ccc2ccccc2c1O	Pf growth 96h 0.465µM
Clc1ccccc1CN1CCNCC1	Pf growth 96h 8.28µM
Cc1ccc(OCCCC(=O)NC2CCCCC2)cc1	Sm TGR inh 39.8µM, Pf growth 96h inconclusive
Cc1ccc2c(c1)N(C(=O)CCC(=O)N1CCOCC1)CC(C)O2 (stereo not given)	none
CCN(CC)S(=O)(=O)c1ccc(C(=O)Nc2cccc(C)c2)cc1	Pf growth 48h inconclusive, HCV inh inconclusive (no result: Pf growth 96h)
CC[C@H](C)C(=O)O[C@H]1CCC=C2C=C[C@H](C)[C@H](CC[C@@H]3C[C@@H](O)CC(=O)O3)[C@H]21	Pf growth 48h inconclusive, HCMV inh inconclusive, HCV inh 0.56µM
COc1cc(C(C)=NNC(=O)c2ccncc2)ccc1O	HCMV inh -101 (no result: Pf growth 48h, SARS PLpro yeast, Sm TGR inh, Pf growth 96h)
Clc1ccc(C2Nc3ccccc3-n3cccc32)cc1 (stereo not given)	HCV inh inconclusive
O=C(CSc1nc(-c2ccco2)cc(C(F)(F)F)n1)NCCCN1CCOCC1	HCMV inh inconclusive (no result: Sm TGR inh)
CCCCCOC(=O)Cc1c(O)c2ccccc2[nH]c1=O	none
COCCNc1nnc(SCC(=O)NNC(=O)c2ccc([N+](=O)[O-])cc2)s1	Pf growth 48h inconclusive
CSC1=C(C#N)C(c2ccc(Cl)cc2)C2=C(CC(C)(C)CC2=O)N1 (stereo not given)	Pf growth 48h 7.4µM, HCMV inh -68, Sm TGR inh 28µM, HCV inh 11µM
COCCn1c(N)c(C#N)c2nc3ccccc3nc21	none (no result: Pf growth 96h)
COc1cccc(CNC(=O)[C@@H]2CCCN2C(=O)[C@@H]2CCCN2C(=O)c2cccc(OC)c2)c1	none (no result: Pf growth 48h, SARS PLpro yeast, Sm TGR inh, Pf growth 96h, HCV inh)
CCCCCCn1c(=O)c(C(=O)Nc2ccncc2)c(O)c2ccccc21	Pf growth 48h 2.9µM, Pf growth 96h inconclusive (no result: HCMV inh)
O=C(c1cccc(C(F)(F)F)c1)C1CCCN(Cc2ncc[nH]2)C1 (stereo not given)	Pf growth 96h inconclusive
CC1(C(=O)Nc2ccc3c(c2)OCCO3)CN(S(C)(=O)=O)CC(=O)N1CCCn1ccnc1 (stereo not given)	none (no result: Pf growth 48h, SARS PLpro yeast, Sm TGR inh, Pf growth 96h, HCV inh)
CC(=O)N1C(=O)/C(=C2\SC(=S)N(NS(=O)(=O)c3ccc(C)cc3)C2=O)c2ccccc21	Sm TGR inh 2.5µM
CN1C(=O)C(Cc2ccsc2)C(=O)N(C)C1=O	Sm TGR inh 5µM (no result: Pf growth 96h)
COc1ccc(C(=O)C2CCCN(Cc3cccn3-c3ccc(Cl)cn3)C2)c(OC)c1 (stereo not given)	Pf growth 48h 4.15µM, HCMV inh inconclusive, HCV inh 8.91µM
Cc1cccc(CSC(Nc2ccc(F)cc2)=C(C#N)C#N)c1	Pf growth 48h inconclusive, HCMV inh -101.6, Pf growth 96h inconclusive, HCV inh 11.2µM
O=C(O)c1cccc(NC(=S)NC(=O)c2ccc(-c3ccc(Cl)cc3)o2)c1	Sm TGR inh 20µM
CC(=O)Nc1ccc(S(=O)(=O)Nc2ccc(NC(=O)c3ccco3)cc2)cc1	none (no result: Pf growth 96h)
CCOc1ccc2nc(NC(=S)NCc3ccccc3)sc2c1	Pf growth 96h 4.1µM (no result: Pf growth 48h)
CN(C)c1ccc(-c2cc(NC=O)c3ncc(-c4ccc(F)c(Cl)c4)n3c2)cc1	none (no result: Pf growth 48h, SARS PLpro yeast, Sm TGR inh, Pf growth 96h, HCV inh)
S=c1[nH]nc(-c2ccncc2)n1/N=C/C=C/c1ccco1	HCMV inh inconclusive, Sm TGR inh 22µM, Pf growth 96h inconclusive
Cc1ccc(S(=O)(=O)N(C)Cc2ccc(-c3nnco3)cc2)cc1	none
O=C(CN1CCN(Cc2ccc(F)cc2Cl)CC1)NCc1ccccc1	Pf growth 96h inconclusive, HCV inh inconclusive
COc1ccc2c(c1)C(=O)N(c1ccccc1)C(=O)C2	Pf growth 48h inconclusive, Pf growth 96h inconclusive, HCV inh inconclusive
O=C(Nc1ccc2[nH]c3c(c2c1)CCCC3)c1ccco1	Pf growth 48h 3.7µM, Sm TGR inh 45µM, Pf growth 96h inconclusive, HCV inh 13µM
COc1ccccc1C(=O)NNC(=S)NC(=O)c1cc(OC)c(OC)c(OC)c1	Pf growth 96h 13.1µM, HCV inh inconclusive
CCCCOc1ccc(C(=O)OCC(=O)NC2CCCC2)cc1	HCMV inh -99.7
CC(C)CCn1cnc2c1c(=O)n(C)c(=O)n2C	none
CCC(C)(C)n1nnnc1C(C(C)C)N(CCN1CCOCC1)Cc1cc2cccc(C)c2[nH]c1=O (stereo not given)	Pf growth 96h 13µM (no result: Pf growth 48h)
Cc1cc(Br)ccc1NC(=O)CSc1c2c(nc3ccccc13)CCC2	HCMV inh -95.5 (no result: Pf growth 48h, SARS PLpro yeast, Pf growth 96h, HCV inh)
Cc1cc(NC(=O)C2CCCC2)n(-c2nc3ccccc3[nH]2)n1	Pf growth 48h 8.3µM, Pf growth 96h 10µM
Cc1ccc(C2C3=C(CC(C)(C)CC3=O)NC3=C2C(=O)c2ccccc23)cc1 (stereo not given)	Pf growth 48h 5.2µM, HCMV inh -65, Pf growth 96h 1.9µM, HCV inh inconclusive
O=C(O)c1ccc(NC2=C(Cl)C(=O)c3ccccc3C2=O)cc1	Pf growth 48h inconclusive, HCMV inh inconclusive, Sm TGR inh inconclusive, Pf growth 96h inconclusive, HCV inh inconclusive
Cc1ccc(CSc2nnc(CNc3ccc(F)cc3)o2)cc1	none
O=S(=O)(NCC(c1cccnc1)N1CCN(c2ccccc2F)CC1)c1cccs1 (stereo not given)	Pf growth 48h 13µM, Pf growth 96h inconclusive
C/C(=N\NC(=O)C(C)Sc1ccccc1)c1ccc([N+](=O)[O-])cc1 (stereo not given)	Pf growth 96h 9.3µM, HCV inh inconclusive
CCCn1c(C)nc2c(c1=O)c1nc3ccccc3nc1n2CCC1=CCCCC1	Pf growth 48h inconclusive, Pf growth 96h inconclusive
O=C(NCCS(=O)(=O)N1CCCCCC1)c1ccc(F)cc1	none
Cc1ccc(-n2ncc(C#N)c2/N=C/N2CCCCCC2)cc1	Pf growth 48h inconclusive, HCV inh 10µM
Cc1ccc(C(=O)CC2SC(N)=NC2=O)cc1 (stereo not given)	none
COc1ccc(Cl)cc1NS(=O)(=O)c1cccc(C(=O)NCC(c2ccco2)N(C)C)c1 (stereo not given)	Sm TGR inh 12.6µM, HCV inh inconclusive
CCC1Oc2ccc(C)cc2N(CC(=O)NCC2CCCO2)C1=O (stereo not given)	none
CCCCCn1c(=O)c(C(=O)Nc2cnccn2)c(O)c2ccccc21	Pf growth 48h inconclusive, HCMV inh inconclusive, HCV inh 8.9µM (no result: Sm TGR inh)
